The results in this text go back to PubChem BioAssay AID720711 (National Center for Advancing Translational Sciences (NCATS), 2013).

Each structure is given as a SMILES string. Among all 360,000 compounds or so, about 290 (0.081%) were called active. Where a call stands in place of a potency, no number is given. The call rests on the fitted dose curve; in most records, active means well fitted activation curve with a large enough effect; inconclusive means small, poorly fitted or top-dose-only effect; inactive means no such curve, though single readings can be large or run the other way. The full list was thinned out, with actives kept by preference.
Potency means the concentration at half of the fitted maximal effect.

In the test the target is Rap guanine nucleotide exchange factor 4 (Homo sapiens) (UniProt Q8WZA2). The test is described as follows: qHTS for Agonist of cAMP-regulated guanine nucleotide exchange factor 4 (EPAC2): primary screen. Further: nearly all actives have a fitted effect of over 50% in size. The settings on record: biochemical qHTS; Potency: EPAC2 activation; series mostly up to 154 µM. The text has this: In multi-cellular eukaryotic organisms, the effects of cAMP are transduced by two ubiquitously-expressed intracellular cAMP receptors, the classic protein kinase A/cAMP-dependent protein kinase (PKA/cAPK) and the more recently discovered exchange protein directly activated by cAMP/cAMP-regulated guanine nucleotide exchange factor (EPAC/cAMP-GEF). Both PKA and EPAC are ubiquitously expressed in all tissues, and an increase in intracellular cAMP levels will lead to the activation of both PKA and EPAC. Therefore, careful dissections of the individual role and relative contribution of EPAC and PKA within the overall cAMP signaling in various model systems are critical for further elucidating the mechanism of cAMP signaling. To date no EPAC-specific antagonists and agonist, as well as isoform-specific agonists have been reported, and developing EPAC-specific pharmacological probes to determine the physiological functions that EPAC play in the overall cAMP-mediated signaling remains a major challenge within the research field. Furthermore, identified regulators of EPAC may lead to new mechanism-based therapeutic strategies specifically targeting the EPAC / cAMP-signaling components as EPAC has been implicated to play important roles in major human pathological conditions such as diabetes, heart disease, and cancer.
Chain of Rap guanine nucleotide exchange factor 4 (Homo sapiens) (Q8WZA2 whole entry, looked up): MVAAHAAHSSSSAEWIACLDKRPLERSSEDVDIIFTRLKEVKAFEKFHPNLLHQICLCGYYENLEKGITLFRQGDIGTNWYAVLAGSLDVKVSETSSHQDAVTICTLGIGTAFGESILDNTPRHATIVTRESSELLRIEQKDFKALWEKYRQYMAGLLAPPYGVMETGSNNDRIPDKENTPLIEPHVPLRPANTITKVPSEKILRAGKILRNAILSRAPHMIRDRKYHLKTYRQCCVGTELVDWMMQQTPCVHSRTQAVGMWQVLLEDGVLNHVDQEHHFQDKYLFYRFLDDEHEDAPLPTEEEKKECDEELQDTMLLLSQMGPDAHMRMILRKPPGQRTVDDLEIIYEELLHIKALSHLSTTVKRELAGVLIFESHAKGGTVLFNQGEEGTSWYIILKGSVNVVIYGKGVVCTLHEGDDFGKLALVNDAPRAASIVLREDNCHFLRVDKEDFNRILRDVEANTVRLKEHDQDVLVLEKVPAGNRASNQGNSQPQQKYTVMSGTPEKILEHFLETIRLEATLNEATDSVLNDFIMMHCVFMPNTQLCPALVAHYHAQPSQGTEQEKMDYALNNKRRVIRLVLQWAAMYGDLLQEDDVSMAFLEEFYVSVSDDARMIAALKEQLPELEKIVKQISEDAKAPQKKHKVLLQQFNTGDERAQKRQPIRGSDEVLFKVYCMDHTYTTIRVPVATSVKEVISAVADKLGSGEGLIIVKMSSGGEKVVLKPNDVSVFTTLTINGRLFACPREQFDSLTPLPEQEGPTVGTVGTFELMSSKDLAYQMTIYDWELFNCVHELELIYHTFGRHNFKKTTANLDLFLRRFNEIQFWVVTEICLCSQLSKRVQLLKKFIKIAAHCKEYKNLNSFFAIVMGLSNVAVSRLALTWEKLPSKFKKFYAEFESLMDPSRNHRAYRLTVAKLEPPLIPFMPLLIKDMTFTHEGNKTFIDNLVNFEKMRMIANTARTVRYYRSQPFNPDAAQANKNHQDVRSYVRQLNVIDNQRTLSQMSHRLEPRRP
This qHTS will be used to screen the Molecular Libraries Small Molecule Repository (MLSMR) as a concentration-titration series using the NCGC unique quantitative screening (qHTS) platform to find activators for EPAC2. In addition, this assay will also be used as a counterscreen for the EPAC1 qHTS. This fluorescent based assay is developed and validated for EPAC2 that measures exchange using EPAC effector Rap1 complex with BODIPY-GDP, a GDP analog with a tethered fluorophores. Activators are identified by monitoring the change in fluorescence signal as the exchanged free BODIPY-GDP has a reduced fluorescence compared to Rap1-bound BODIPY-GDP. […] in signal (activation) is the desired outcome for the EPAC2 agonist while no activity in this assay is desired for the EPAC1 agonist counterscreen.
[1] de Rooij, J., Zwartkruis, F. J., Verheijen, M. H., Cool, R. H., Nijman, S. M., Wittinghofer, A., and Bos, J.L. (1998) Nature 396, 474-477
[2] Kawasaki, H., Springett, G. M., Mochizuki, N., Toki, S., Nakaya, M., Matsuda, M., Housman, D. E., and Graybiel, A. M. (1998) Science 282, 2275-2279
NIH Chemical Genomics Center [NCGC]
NIH Molecular Libraries Probe Centers Network [MLPCN]
Assay Submitter (PI): Xiaodong Cheng, The University of Texas, Medical Branch
Briefly, three uL of reagents (100 nM EPAC2, 250 nM RAP1B-BODIPY-GDP, 50 uM GDP) were dispensed into a 1536-well Greiner black solid-bottom medium binding assay plate. Controls and test compounds (23 nL) were transferred to the plate via a Kalypsys pin tool equipped with a 1536-pin array. The plates were centrifuged at 1,000 rpm for 15 seconds followed by 5 minute incubation at room temperature. The assay plates were read at 5 minute intervals for 30 minutes in the ViewLux plate reader using 480nm excitation and 540nm emission filters. The results were normalized to the agonist positive control of 6.5 mM cAMP.
In the case of `Cc1cc(C)c2oc(C(=O)Nc3ccc(S(=O)(=O)Nc4nccc(C)n4)cc3)cc(=O)c2c1`, the Potency entry was “inactive”.

Take `CCCC(=O)NC(=S)Nc1ccc(CN2CCOCC2)cc1`: the Potency entry was “inactive”.

In the case of `O=C(Cn1nnc2ccccc2c1=O)NCc1ccc(Cl)cc1`, the Potency entry was “inactive”.

`Cc1cc(-c2ccccc2)n2nc(C)c(-c3ccccc3)c2n1`: the Potency entry was “inactive”.

Consider `CCn1nc(C)c(CNC(=O)C2CCC(=O)N(Cc3cccc(F)c3)C2)c1C` (centres undefined), for which the Potency result is “inactive”.

For `O=C(COC(=O)C1CC2C=CC1C2)Nc1ccccc1` (centres undefined), the Potency result is “inactive”.

Consider `COC(C(=O)NCc1ccccc1C)c1ccccc1` (centres undefined), for which the Potency result was “inactive”.

In the case of `COc1ccc(C)c(Cn2c(-c3nonc3N)nc3ccccc32)c1`, the Potency entry is “inactive”.

As for `CC(=O)[C@@]12O[C@@H]1C[C@H]1[C@@H]3CC[C@H]4C[C@@H](O)CC[C@]4(C)[C@H]3CC[C@@]12C`, the Potency result is “inactive”.

Turning to `O=C1C=C(c2ccnc3cc(Cl)ccc23)C[C@@H](c2ccc3c(c2)OCO3)C1`, the Potency entry was “inactive”.

As for `Cc1cc(C)cc(N(CC(=O)NCC2CCCO2)S(=O)(=O)c2c(C)noc2C)c1` (centres undefined), the Potency result was “inactive”.

As to `CCc1cccc(OC2OC(CO)C(O)C(O)C2NC(C)=O)c1` (centres undefined), the Potency result is “inactive”.

For `CC(Sc1ccccc1F)C(=O)Nc1cccc(S(=O)(=O)N2CCOCC2)c1` (centres undefined), the Potency result was “inactive”.

In the case of `COC(=O)c1ccc([C@@H](O)[C@H](C)C(=O)CC(=O)OC(C)(C)C)cc1`, the Potency result was “inactive”.

For the molecule `CCOc1ccccc1NC(=O)C1CCC(CNc2c(N3CCOCC3)c(=O)c2=O)CC1` (centres undefined), the Potency entry is “inactive”.

`Cc1ccc(-c2nn(-c3ccccc3)cc2/C=C2\SC(=S)N(CCCCCC(=O)O)C2=O)o1`: the Potency was 126 µM (active).

For the molecule `COc1cc(-c2nnn(CC(=O)NCc3ccccc3)n2)cc(OC)c1OC`, the Potency result is “inactive”.

As to `CN(CC(=O)NCc1ccncc1)S(=O)(=O)c1ccc(Br)cc1`, the Potency entry is “inactive”.

For the molecule `COc1ccc(-n2nc(C(=O)NCC(=O)N3CCC(C(N)=O)CC3)c3ccccc3c2=O)cc1OC`, the Potency result was “inactive”.

With `COc1cccc(C2CC(c3cccs3)=NN2C(=O)CSC2=NCCS2)c1OC` (centres undefined), the Potency entry was “inactive”.

Consider `O=C(CNC(c1ccccc1)c1ccccc1)Nc1ccc(F)cc1`, for which the Potency entry is “inactive”.

With `Cc1cc2nc3c(=O)n(Cc4ccccc4)c(=O)[nH]c3nc2cc1N`, the Potency is 112 µM (active).

With `Cc1oc(C)c(C(=O)NCCCC(=O)O)c1C(=O)NCCCC(=O)O`, the Potency entry was “inactive”.

Turning to `CC1Cc2ccccc2N1S(=O)(=O)c1c(N)n(C)c(=O)n(C)c1=O` (centres undefined), the Potency entry was “inactive”.

Regarding `C=CCNC(=O)CCCC(=O)NCC=C`, the Potency entry was “inactive”.

Consider `C[C@@H](C(=O)N1CCNCC1)n1cc(CCC(=O)O)nn1`, for which the Potency entry is “inactive”.

Take `COCC1CCN(C(=O)CCc2nnc(C3(c4ccc(Cl)cc4)CCC3)o2)C1` (centres undefined): the Potency entry is “inactive”.

Turning to `CCCN(CC(=O)Nc1ccc(OC)c(OC)c1)CC(=O)Nc1ccc(F)c(F)c1F`, the Potency entry was “inactive”.

In the case of `CCO[C@@H]1OC(C(=O)N2CCOCC2)=C[C@H](C)[C@H]1CCCO`, the Potency entry was “inactive”.

With `c1ccc(C[C@H]2CNCCN2CCC23CC4CC(CC(C4)C2)C3)cc1`, the Potency result was “inactive”.

`O=S(=O)(NCc1ccccc1Cl)c1cnc[nH]1`: the Potency entry was “inactive”.

Turning to `COc1ccc(NC(=O)N(C)C[C@H]2Oc3ncc(C#C[C@@H](C)O)cc3C(=O)N([C@H](C)CO)C[C@H]2C)cc1`, the Potency entry was “inactive”.

On to `COc1ccccc1CNS(=O)(=O)c1cc2c3c(c1)CCC(=O)N3CCC2`, for which the Potency result was “inactive”.

Take `CCOC(=O)/C(C#N)=C/c1ccc(N2CCCCC2)cc1`: the Potency was 79.4 µM (active).

For `CC(C)C[C@H]1CN=C(Nc2ccccc2)N1CC1CCCCC1`, the Potency result is “inactive”.

`Cc1ccc(S(=O)(=O)CCC(=O)OCc2ccccc2)cc1`: the Potency result is “inactive”.

As to `CC(Oc1ccc(Br)cc1)C(=O)NCC(c1ccco1)N1CCCCC1` (centres undefined), the Potency entry was “inactive”.

Regarding `CCOC(=O)c1cc2n(c1N)-c1ccccc1C2=O`, the Potency was 89.1 µM (active).

As for `CCN(CC)c1ncnc2c1ncn2[C@H]1CN(Cc2cccs2)C[C@@H](CO)O1`, the Potency result was “inactive”.

Take `CCCNC(=S)NC1CC2CCCC(C1)N2CC(C)C` (centres undefined): the Potency result was “inactive”.

As for `COCCNc1nc2nonc2nc1N(C)Cc1ccc(C)cc1`, the Potency entry was “inactive”.

For `CCCNC(=O)CCc1c(C)nc2c(c(C)nn2-c2ccccc2)c1C`, the Potency result is “inactive”.

Regarding `CCOC(=O)c1sc(NC(=O)C2CSC3(C)CCC(=O)N23)nc1C` (centres undefined), the Potency entry is “inactive”.

Take `Cc1ccc(C(CNC(=O)Nc2ccccc2)N2CCN(C)CC2)cc1` (centres undefined): the Potency result is “inactive”.

For `Cc1ccc2c(=O)oc(N(C)C)nc2c1`, the Potency entry was “inactive”.

Consider `O=C(O)CCCCCCCCc1cn(CN2C(=O)c3ccccc3C2=O)nn1`, for which the Potency result was “inactive”.

For the molecule `Cn1ncc(N2CCN(S(=O)(=O)c3ccc(Br)cc3)CC2)c(Cl)c1=O`, the Potency entry is “inactive”.

Take `Cc1cccc(-n2c(O)c(C=Nc3ccccc3N)c(=O)[nH]c2=O)c1`: the Potency entry is “inactive”.

On to `CCN(C(=O)C1CCCN(c2nc(-c3ccc(OC)cc3)no2)C1)c1ccc(OC)cc1` (centres undefined), for which the Potency entry is “inactive”.

Take `CN(CCOc1ccc(Br)cc1)CC(=O)Nc1cccc(S(=O)(=O)NC2=NCCC2)c1`: the Potency result was “inactive”.

For `CN(CCNC(=O)c1cc2c(-c3ccccc3F)nn(C)c2s1)C1CCCCC1`, the Potency result is “inactive”.

`COc1ccc(N2C(=O)NC(NS(=O)(=O)c3ccc(Cl)cc3)(C(F)(F)F)C2=O)cc1` (centres undefined): the Potency entry was “inactive”.

Turning to `CCc1noc(C)c1C(=O)N1CCCC(N2CCN(c3ccc(F)cc3)CC2)C1` (centres undefined), the Potency result was “inactive”.

With `COCC(=O)N1CCc2ccc(NC(=O)c3ccccc3Cl)cc2C1`, the Potency entry was “inactive”.

With `COCCN1CCN(C(=O)c2cc(COc3ccc(F)cc3Cl)on2)CC1`, the Potency entry is “inactive”.

For the molecule `CCO[C@@H]1OC(C(=O)NC2CC2)=C[C@H](C)[C@H]1CCCO`, the Potency result was “inactive”.

For the molecule `O=CN1CCN(C(=O)c2ccc(Br)o2)CC1`, the Potency entry was “inactive”.

In the case of `CCOC(=O)c1cnn(Cc2ccccc2Cl)c1N`, the Potency result was “inactive”.

In the case of `CC12c3ccccc3C(c3ccccc31)C1C(=O)N(Cc3cccnc3)C(=O)C12` (centres undefined), the Potency result is “inactive”.

As to `CC(C)C(NC(=O)OCc1ccccc1)C(=O)OCC(=O)N1C(C)CCCC1C` (centres undefined), the activation is 11.3% [at 15.6 µM, 100% = 6.5 mM cAMP response] (inactive).

For the molecule `CCC(C(=O)NCCC(C)C)N(Cc1ccccc1Cl)C(=O)c1snc(C(N)=O)c1N` (centres undefined), the Potency result was “inactive”.

For the molecule `Cc1ccc(SCC(=O)c2cc(C)c(OC(=S)N(C)C)c(C)c2)cc1`, the Potency result is “inactive”.

Regarding `Cc1ccc(CNC(=O)c2cccc3c2C(=O)c2ccc(N4CCC(C)CC4)cc2S3(=O)=O)cc1`, the Potency was 89.1 µM (active).

As to `CCN(CC)CCCC(C)n1c2nc(=O)[nH]c(=O)c-2nc2cc(Cl)ccc21` (centres undefined), the Potency is 100 µM (active).
